Screening data as filed in PubChem BioAssay.
Tb PYK inh: T. brucei pyruvate kinase inhibition; TbPYK enzyme, Kinase-Glo Plus ATP luminescence, 45 min; 410,000 compounds, 0.12% hits; Potency, µM (doses to about 76.8 µM), for inactives: at the top dose activity, negative = inhibition, most hits filed as inhibitors; Q57TT1; further: potency means the concentration at half of the fitted maximal effect; nearly all actives have a fitted effect of over 50% in size
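Readout: single end-point luminescence (Kinase-Glo Plus, 10 min). Reaction conditions were TbPYK/substrate plus 130 uM ADP, 45 min at RT, pH 7.2 TEA buffer. No-enzyme wells served as controls, and data were normalized before concentration-response fitting.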
HCMV inh: inhibitors of human cytomegalovirus; activity change, negative = inhibition, % at 57.5 µM; HFF cells, HCMV-luciferase reporter, 72 h; hits give low values; 410,000 compounds, 4.5% hits; AID 1259415; in the data active means activity change below about -60%; inconclusive means no clear call, values can overlap the other calls; inactive means above about -39%
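Luciferase read-out from HCMV-luciferase-infected HFFs (MOI 1 PFU/cell) 72 h post infection at 37C; compounds added after 16 h cell attachment; activity normalized between buffer-only basal and Salinomycin (10uM) inhibitor controls.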
Vaccinia mCherry: inhibitors of vaccinia virus infection (mCherry reporter signal); Vaccinia virus mCherry reporter infection, fluorescence; Potency, µM (highest dose often 36.5 µM), for inactives: at the highest dose activity change, negative = inhibition, actives largely listed as inhibitors; 310,000 compounds, 0.63% hits; AID 720579; calls by dose curve; tested in A549 cells; further: potency means the concentration at half of the fitted maximal effect; nearly all actives have a fitted effect of over 35% in size
VACV Venus inh: inhibitors of vaccinia virus (Venus reporter). Vaccinia virus Venus reporter expression, fluorescence. Potency, µM (highest dose often 36.5 µM), for inactives: at the top dose activity change, negative = inhibition, usual class: inhibitors. 330,000 compounds, 0.46% hits. AID 720580; calls by dose curve; tested in A549 cells; further: potency means the concentration at half of the fitted maximal effect; nearly all actives have a fitted effect of over 30% in size
LmPK inhibitor: inhibitors of Leishmania mexicana pyruvate kinase. Q27686. purified LmPK, Kinase-Glo ATP luminescence, 1 h. Potency, µM (doses to about 57.5 µM), without a hit: at the top dose activity change, negative = inhibition, usual class: inhibitors. 290,000 compounds, 0.37% hits. AID 1721; further: potency means the concentration at half of the fitted maximal effect
Target sequence (Q27686 whole entry, looked up): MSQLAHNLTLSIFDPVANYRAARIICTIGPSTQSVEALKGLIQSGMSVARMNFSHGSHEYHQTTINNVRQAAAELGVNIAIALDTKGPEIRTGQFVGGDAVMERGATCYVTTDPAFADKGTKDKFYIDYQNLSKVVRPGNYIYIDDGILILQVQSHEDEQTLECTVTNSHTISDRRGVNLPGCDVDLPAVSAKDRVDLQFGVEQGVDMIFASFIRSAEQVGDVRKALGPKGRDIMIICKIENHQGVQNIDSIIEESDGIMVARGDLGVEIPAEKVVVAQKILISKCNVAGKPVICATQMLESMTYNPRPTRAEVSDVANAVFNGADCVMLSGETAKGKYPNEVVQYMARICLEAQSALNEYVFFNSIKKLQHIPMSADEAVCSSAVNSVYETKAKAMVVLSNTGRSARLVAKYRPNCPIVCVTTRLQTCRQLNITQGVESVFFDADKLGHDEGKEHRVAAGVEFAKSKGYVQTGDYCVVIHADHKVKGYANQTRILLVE
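ATP generated from ADP (0.1 mM) and PEP (0.5 mM) by 0.1 nM LmPK over 1 h at room temperature (pH 7.2 imidazole buffer) was detected by coupled luciferase luminescence. Values were normalized to uninhibited and no-enzyme wells.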
An asterisk follows results filed as active; [ ] = another dose, or the depositor's remark. Most compounds without a hit are left out; they make up all but 5% or so of the library. Unless noted, the call rests on the fitted dose curve; in most records, active means well fitted curve in the direction sought with a large enough effect; inconclusive means small, poorly fitted or top-dose-only effect, or another doubt; inactive means no such curve, though single readings can be large; an effect the other way counts as inactive or inconclusive. On the % scale 0 is the no-effect control and ±100 the full control effect.

Screening Cc1oc2c(c(C)cc3oc(=O)c(CC(=O)NCCc4ccc(Cl)cc4)c(C)c32)c1C returned Tb PYK inh -1.7%, HCMV inh -23.3, Vaccinia mCherry -4.2% and VACV Venus inh -5.9%.
O=C(NC1CCCCC1)c1cccc2c1C(=O)c1ccc(-c3ccc(OC(F)(F)F)cc3)cc1S2(=O)=O was read as Tb PYK inh 2.1%, HCMV inh -3.9, Vaccinia mCherry inconclusive and VACV Venus inh inconclusive.
Screening CN1c2ccccc2C2(C)CCCC3=Cc4cccc([N+](=O)[O-])c4OC312 (stereo unspecified) returned Tb PYK inh -11.5%, HCMV inh inconclusive, Vaccinia mCherry inactive, VACV Venus inh -16.6% and LmPK inhibitor 2.9%.
`Cc1ccccc1S(=O)(=O)NC(=NCc1ccc(F)cc1)c1ccccc1` gave Tb PYK inh -4.7%, HCMV inh -26.0, Vaccinia mCherry inactive and VACV Venus inh -7.0%.
`COc1ccc(S(=O)(=O)NC2CCCC2)cc1Br` gave Tb PYK inh 4.3%, HCMV inh 3.4, Vaccinia mCherry -24.5%, VACV Venus inh -11.3% and LmPK inhibitor 1.3%.
For CCOC(=O)C1CCN(c2ncnc3c2nc2n3CCCCC2)CC1 the results were Tb PYK inh -6.4%, HCMV inh 61.1, Vaccinia mCherry 8.2% and VACV Venus inh 0.3%.
For N#Cc1cnn(-c2ccccc2)c1N the results were Tb PYK inh 0.4%, HCMV inh -30.2, Vaccinia mCherry -12.9%, VACV Venus inh -21.8% and LmPK inhibitor 0.4%.
`CC(=O)OC1(C(C)=O)CCC2C3CC4OC45CC(O)CCC5(C)C3CCC21C` (stereo unspecified) gave Tb PYK inh -3.7%, HCMV inh -25.8, Vaccinia mCherry -17.0% and VACV Venus inh 3.2%.
Screening Cc1cccc(CC(=O)NCc2nc3cccnc3n2Cc2ccc(F)cc2)c1 returned Tb PYK inh -0.8%, HCMV inh -63.3*, Vaccinia mCherry -12.1% and VACV Venus inh -7.5%.
For CC(C)(C)C(=O)Cn1ncc(Cl)c(Cl)c1=O the results were Tb PYK inh 0.2%, HCMV inh -100.1* and LmPK inhibitor 0.5%.
O=C(Nc1nnc(CC2=CCCCC2)s1)Nc1ccccc1F was read as Tb PYK inh 4.0%, Vaccinia mCherry 12.7%, VACV Venus inh -10.1% and LmPK inhibitor 2.6%.
Screening CCOC(=O)C1CCN(C(=O)C(C)Sc2nnc3ccccn23)CC1 (stereo unspecified) returned Tb PYK inh 0.6%, HCMV inh -5.7, Vaccinia mCherry -8.6% and VACV Venus inh 0.7%.
Cc1cc(NC(=O)CN(c2cccc(C)c2C)S(=O)(=O)c2ccccc2)ccc1Br was read as Tb PYK inh 3.1%, HCMV inh -68.3*, Vaccinia mCherry -14.5% and VACV Venus inh -11.3%.
CSCCC(NC(=O)c1ccco1)C(=O)OCC(=O)N1c2ccccc2NC(=O)C1(C)C (stereo unspecified) was read as Tb PYK inh -13.4% and HCMV inh 1.9.
`COc1ccccc1-c1csc2ncnc(Sc3nnnn3C)c12` gave Tb PYK inh -2.9% and HCMV inh -73.8*.
Screening CCCCn1c(N)c(N(CC)C(=O)c2cccc(OC)c2)c(=O)[nH]c1=O returned Tb PYK inh -3.1%, HCMV inh -71.7*, Vaccinia mCherry -1.8%, VACV Venus inh -19.4% and LmPK inhibitor 16.3%.
For COc1cc([C@@H]2C[C@H]3CN(c4ccccc4)C(=O)[C@]34CCCN24)cc(OC)c1OC the results were Tb PYK inh -13.4%, HCMV inh inconclusive and LmPK inhibitor 1.3%.
Screening COc1ccc(N2CCN(C(CNS(=O)(=O)c3cc(F)ccc3F)c3cccnc3)CC2)cc1 (stereo unspecified) returned Tb PYK inh -1.6%, HCMV inh -106.6*, Vaccinia mCherry -28.6%, VACV Venus inh -7.4% and LmPK inhibitor 7.1%.
C[C@@H]1O[C@@H](O[C@@H]2C=C3CC[C@@H]4C(CC[C@]5(C)[C@@H](c6ccc(=O)oc6)CC[C@]45O)[C@@]3(C)CC2)[C@H](O)[C@H](O)[C@H]1O (stereo partly specified) was read as Tb PYK inh 2.5%, HCMV inh -96.9*, Vaccinia mCherry 31.6µM* and VACV Venus inh inconclusive.
COc1ccc(-c2nn(-c3ccccc3)cc2/C=C(\C#N)C(N)=O)cc1[N+](=O)[O-] was read as Tb PYK inh 2.0%, HCMV inh 29.8, Vaccinia mCherry 2.0%, VACV Venus inh -10.1% and LmPK inhibitor 2.4%.
For OCC[C@@H]1C[C@H](O)[C@@H](O)[C@@]2(CCCO2)O1 the results were Tb PYK inh -4.6%, HCMV inh -14.9, Vaccinia mCherry inactive and VACV Venus inh -1.7%.
Screening O=C1ON=C(c2ccccc2)/C1=C/c1ccc(-c2ccccc2[N+](=O)[O-])o1 returned Tb PYK inh inconclusive, HCMV inh -98.1*, Vaccinia mCherry -28.2%, VACV Venus inh -25.6% and LmPK inhibitor -9.5%.
Screening COc1cccc(CN2C(=O)C(C)N(C(=O)c3ccccc3)c3ccccc32)c1 (stereo unspecified) returned Tb PYK inh 8.1%, HCMV inh -71.4*, Vaccinia mCherry -24.3%, VACV Venus inh -25.5% and LmPK inhibitor 0.4%.
`O=C(COC(=O)c1ccccc1NCCO)Nc1ccc(S(=O)(=O)NC2=NCCCCC2)cc1` gave Tb PYK inh -5.4%, HCMV inh -11.1, Vaccinia mCherry -19.0% and VACV Venus inh -11.1%.
CC(=O)c1c(C(C)=O)c(C)n(Cc2ccccc2)c1C was read as Tb PYK inh 0.5%, HCMV inh -17.6, Vaccinia mCherry -15.1%, VACV Venus inh -18.6% and LmPK inhibitor -2.5%.
For CC(OC(=O)c1ccc(Cl)c(S(N)(=O)=O)c1)C(=O)NCC1CCCCC1 (stereo unspecified) the results were Tb PYK inh 2.8% and HCMV inh -87.0*.
For CN(Cc1ccccc1)C(=O)Cn1c(=O)oc2cc(S(=O)(=O)NCc3ccccc3)ccc21 the results were Tb PYK inh -4.9%, HCMV inh -71.0*, Vaccinia mCherry inconclusive, VACV Venus inh inconclusive and LmPK inhibitor 9.9%.
COC(=O)C1CCCCN1C(=O)c1cc(COc2cccc3cnccc23)on1 (stereo unspecified) was read as HCMV inh -92.0* and LmPK inhibitor -3.9%.
`Cc1ccc2nc(N(CCCN(C)C)C(=O)c3ccc4ncsc4c3)sc2c1` gave Tb PYK inh 25.1µM*, HCMV inh 21.3, Vaccinia mCherry -10.9%, VACV Venus inh -19.8% and LmPK inhibitor 2.1%.
Screening CCCOc1ccccc1C(=O)N1CCCCC1CCN1CCCCC1 (stereo unspecified) returned Tb PYK inh -17.3%, HCMV inh -69.6*, Vaccinia mCherry -14.5%[7.34 µM] and VACV Venus inh -4.5%[7.34 µM].
Cc1ccc(CNC(=O)CN2NS(=O)(=O)c3ccccc3C2=O)cc1 was read as Tb PYK inh 3.0%, HCMV inh -12.9, Vaccinia mCherry -13.3% and VACV Venus inh -14.6%.
`O=[N+]([O-])c1cc(-c2nnc(N3CCOCC3)c3ccccc23)ccc1N1CCOCC1` gave Tb PYK inh 0.0%, HCMV inh -36.0, Vaccinia mCherry inconclusive, VACV Venus inh inconclusive and LmPK inhibitor 0.4%.
